According to the supplement of paper PMC6555819:

Key:
Experiment in all cases: PBM binding z-score (relative to random genomic background probes); higher = stronger binding; sequences stand for … in GC…GCGATTGACAGCGTAGAATGAAGG
[1] = test system: RARb homodimer (NR concentration 270 nM)
Outline: (§1)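 On custom Agilent 4×180K arrays, double-stranded probes with 34-nt variable regions carried direct-repeat seeds, single-nucleotide variants, half-site ablations or random human genomic background. Ligand-free nuclear receptor dimers were applied for 1 h, and binding was read with antibodies against each partner (one per run). Binding z-scores come from regression-normalized fluorescence, with the random background probes as reference.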

[2] = test system: RARg:RXRa (NR concentration 270 nM, RXRa partner concentration 90 nM)
Outline: as §1

[3] = test system: RARg homodimer (NR concentration 270 nM)
Outline: as §1

[4] = test system: RXRa DBDmut IVT, anti-RXR (DBD mutation: RXRa K156A/R161A, NR concentration 90 nM)
Outline: as §1

[5] = test system: RXRa homodimer (NR concentration 180 nM)
Outline: as §1

[6] = test system: THRa:RXRa (NR concentration 90 nM, RXRa partner concentration 90 nM)
Outline: as §1

[7] = test system: THRa homodimer (NR concentration 90 nM)
Outline: as §1

[8] = test system: VDR homodimer (NR concentration 270 nM)
Outline: as §1

Sequence	PBM binding z-score [1]	PBM binding z-score [2]	PBM binding z-score [3]	PBM binding z-score [4]	PBM binding z-score [5]	PBM binding z-score [6]	PBM binding z-score [7]	PBM binding z-score [8]
TCTATTAGTTGAATGGCAACCGACGAGTCCGTTT	0.038	0.299	0.139	1.73	0.383	-0.116	0.299	1.28
CAAACTACGTCAAGGTCAAAGTCGGTTTGTGCCA	4.2	4.46	4.3	2.66	4.77	3.96	3.63	4.35
CGAACGAGGGCATGAGTTGATAGCTAATGCCGAT	0.599	1.51	1.52	2.15	0.984	1.25	-0.207	1.67
AGTCAAAGTTCACTAGGTATCGTAAGATTCAGCT	3.71	4.66	5.74	4.28	3.72	1.51	-0.258	4.12
GCTTACCGGTCAAAGGTTATAGCATGAATAGAAT	2.62	5.63	3.54	0.541	5.37	2.2	-0.177	0.217
CGAACTAGGTCAAGGAGAGTGAATCTCCGCACGC	2.9	3.91	4.76	1.44	2.85	2.28	0.799	-0.00315
TCGAGTATGTTACCAATGGGGCATTCAGCTTTCT	-0.135	-0.111	-0.492	0.904	-0.0794	-0.318	-0.731	-0.375
TGAATGAGGTTATAAGGTCAGGGAACGTTGCAAA	4	5.81	4.21	1.11	5.44	4.24	3.73	1.88
ATCTCTAGGTAACCAATTTCAGTGAATGCCGAAC	0.515	0.324	0.586	0.556	0.198	0.887	0.984	0.312
CAAACTCGGTCAAGAGGTCAAAGTCCGCTTCCCG	5.17	7.26	6.13	2.01	6.42	3.9	1.61	3.72
CGTCCAAGGTCAATGCTAGGTCAGTGGAAGCATT	4.74	7.51	6.88	3.57	4.86	4.32	2.84	3.57
CGTCCAAGGTCAAGATCAGTGAAAGAGACTCGAA	3.53	5.63	6.45	3.61	5.54	3.58	1.84	1.6
CCTATTAGTTGACCAAAAGGGCAACCGAAGCTCG	3.11	2.31	1.84	0.787	1.09	0.99	0.0968	0.7
TCGAGTAGGTGAGGGGCATTCAGAATGGCGTCGA	0.716	-0.0952	-0.106	0.0823	0.442	0.268	-0.559	-0.687
CCTATTAGTTGACCATAAGGGCAACCCAAGCTCG	2.32	1.44	1.19	0.764	0.835	2.07	1.53	1.28
GCATATAGGTAATACAAGGTGAAAGTACGATTGT	0.886	0.699	0.793	0.0522	0.99	4.29	0.806	0.163
TTACCAAGGTGAGCTGAGGTCGTTGATCCAACTC	1.78	1.24	1.11	0.206	1.53	4.79	1.88	2.5
CAAACTAGGTCATAGGTCAAAGTCGAGCCAACCA	4.27	6.56	5.38	2.31	7.49	4.11	1.44	1.92
CCTACTGGGCCAAAAGGGTCATTGATGCCGATAA	3.22	3.29	2.71	0.103	3.26	2.17	-0.01	2.72

Sequence	PBM binding z-score [1]	PBM binding z-score [2]	PBM binding z-score [3]	PBM binding z-score [4]	PBM binding z-score [5]	PBM binding z-score [6]	PBM binding z-score [7]	PBM binding z-score [8]
TCTATCAGTTGATTAGGGCAACCGAAACAGCGGA	0.548	0.522	0.467	0.825	0.276	0.643	-0.0881	-0.1
TCTAGTTGGTCACGGAGGTCACACATGACGGGTA	4.7	4.74	4.94	1.1	4.96	3.73	2.5	3.54
ATATGTAGGTTATCGGGTAATTCAGTTTGCGCAT	0.9	0.94	0.821	0.617	1.05	1.29	1.26	1.3
ATATGTAGGTTACATCCGGGTCATTTAGGCTATG	2.76	3.59	1.81	1.21	3	3.7	2.55	2.98
TTAGACAGGTGAAGGTAACTCAGGTACGCAGTCG	0.861	0.559	0.81	-0.329	0.753	1.48	0.377	0.53
ATCGAAAGGTCGACGGTGAGTATACCCACCCGAA	2.53	4.19	3.92	0.878	4.27	1.88	-0.262	0.289
TCGCCTAGGTCAGATCGGGCCAGTATACGCTATA	2.21	2.39	3.24	0.643	1.38	3.98	0.0988	-0.139
GCGACTGGGGCATCAGCTGGTTACCATAACTTAA	0.0831	0.0774	0.0488	-0.446	-0.273	-0.306	-0.655	-0.58
ACTAGATGGTCAGCTGAGGTCACACACAATTCGG	4.52	4.38	4.75	1.45	4.78	5.09	5.1	3.61
CGTAGCAGGCCAGGGTCACTCAAGCATTTCGCTT	2.51	3.02	2.53	0.749	3.36	2.84	1.33	1.18
ACTATTAGCTGACTTAGGGCAACCGATACGACGC	0.665	0.504	0.628	0.619	0.197	0.454	0.576	-0.00444
TCGAGTAAGTTAGGGGCATTCAGAATGGCGTCGA	0.241	0.189	-0.154	0.53	0.495	1.08	-0.16	0.751
TGGCAAAGTTCAAAGGTAACGTAAGTATCCACAC	4.03	6.21	5.81	4.22	7.78	3.41	-0.0262	4.04
ATCTCTAGGTAAAAGGTCAGTGAATCCCGAGGAT	4.43	4.54	4.74	0.227	4.83	3.34	0.855	0.867
GCTATTAGTTGAAAGGGCAACGGAATGATTCTCG	1.94	1.36	1.26	0.668	1.2	0.463	-0.221	0.0426
CCTACTGGGCCACGAAAGGACATTGATTCAGTGA	1.2	0.593	1.01	-0.0534	-0.0708	1.94	0.069	-0.0244
CCGACTGGGGTATAAGGTTACCATAAGCCAGCCC	0.893	0.542	0.421	-0.174	1.11	2.02	1.21	-0.0356
AGAATGAGGTTACCAAAGATCAGGTAAACGCTTG	0.973	2.09	1.47	0.793	2.75	2.98	1.22	0.168
TCTTGTAGAACAAAGGTTAAGAAAGCCGAAGCCT	1.45	1.55	0.851	0.724	2.32	1.05	-0.79	-0.438

Sequence	PBM binding z-score [1]	PBM binding z-score [2]	PBM binding z-score [3]	PBM binding z-score [4]	PBM binding z-score [5]	PBM binding z-score [6]	PBM binding z-score [7]	PBM binding z-score [8]
ACAATTAGTTGACTTAGGGCAACCGATACGACGC	1.03	0.677	0.936	0.628	0.455	1.37	0.444	0.709
GCATACAGGTAATACAAGGTGAAAGTCCGATTGT	1.04	0.773	0.617	0.25	0.894	4.17	1.16	0.161
ATCGAAAGGCCGAAGGTGAGTATACCCACCCGAA	0.463	0.847	0.8	-0.881	0.581	0.037	-0.66	-0.679
ATATGTAGGTGAGCTGGGGTCATTCAGACTAGGC	3.97	4.01	2.84	1.57	5.56	5.14	3.37	4.43
CCTGCTAGGTCAATGGTCAGGTAAAGCAGCTCGC	2.93	3.45	4.27	1.52	2.28	2.65	1.34	0.248
CCTACTGGGCCACGAAAGATCATTGATTCAGTGA	-0.335	-0.154	0.283	-0.361	0.0459	-0.0965	-0.393	-0.52
GCATATAGGTAATACAAGGTGAAAGCCCGATTGT	0.51	0.492	0.56	0.379	0.681	4.09	0.763	-0.285
TAGCCTAGGCCATGCGGGCCAGTATAGTGTCGGC	-0.484	-0.409	-0.0767	-1.68	-0.471	-0.614	-1.02	-1.02
TCATACAGGTAAACAGGTGAAAGTCCGTAAGTTA	1.16	0.793	0.447	1.62	1.12	1.05	0.697	0.33
CGTCCAAGCTCAATGCTAGGTCAGTGAAAGCATT	1.84	0.587	0.598	-0.0158	-0.025	1.09	0.344	-0.453
TCTATTAGTTGATTAGGGCAACCCAAACAGCGGA	0.891	0.877	0.646	1.04	0.612	0.77	0.499	0.49
ATCGAAAGATCGAAGGTGAGTATACCCACCCGAA	-0.186	0.34	0.489	-0.722	0.765	0.17	-0.601	-0.259
CCTAGGAGGCCAGGGTCACTCAAGCATTTCGCTT	2.95	2.9	2.55	-0.274	3.08	2.8	0.866	1.02
CCTCGGAGGACAGAAGGTCAGAGATGTCCGCTTT	3.39	3.26	3.21	-0.0318	1.74	2.05	-0.116	0.382
AGAACGAGGGCACGCTGAGTTAATAGCAGAGTAG	0.988	2.08	2.41	1.8	1.44	2.05	0.0156	1.08
TCTAGCAGGCCAGAGGGTCACTGAAGAGGTACGG	2.72	2.74	1.97	-0.0936	2.63	1.7	-0.233	0.299
TCTATTAGTTGAAGGGCATCCGACGAGTCCGTTT	0.904	0.374	0.361	1.86	0.598	0.0886	0.288	1.51
CGTCCAAGGTCAGCAGGTCCGTGAAAGCGACGTG	4.13	5.15	5.97	2.96	3.76	3.59	1.92	2.71
CCTAGCAGGCCAATCTGGGTCACTGAAGGCTTGA	2.38	1.15	1.38	0.114	0.872	3.79	0.399	-0.314
